This is an account of results in PMC7862700, “An all-to-all approach to the identification of sequence-specific readers for epigenetic DNA modifications on cytosine”.

Common to all, as to assay: DAPPL (digital affinity profiling via proximity ligation, sequencing); 10 mM Tris-HCl pH 7.5, 50 mM NaCl, 1 mM DTT, 4% glycerol, room temperature, 30 min; GST-TFs on glutathione beads, 16-mer random dsDNA library, 0.1% formaldehyde crosslink after washing; high values mean tight binding
Holding throughout (details): protein: recombinant; tags: N-terminal GST; dsDNA, one strand shown

One assay addresses T1, ELK1 (Homo sapiens, UniProt P19419 1-428).
T1 sequence: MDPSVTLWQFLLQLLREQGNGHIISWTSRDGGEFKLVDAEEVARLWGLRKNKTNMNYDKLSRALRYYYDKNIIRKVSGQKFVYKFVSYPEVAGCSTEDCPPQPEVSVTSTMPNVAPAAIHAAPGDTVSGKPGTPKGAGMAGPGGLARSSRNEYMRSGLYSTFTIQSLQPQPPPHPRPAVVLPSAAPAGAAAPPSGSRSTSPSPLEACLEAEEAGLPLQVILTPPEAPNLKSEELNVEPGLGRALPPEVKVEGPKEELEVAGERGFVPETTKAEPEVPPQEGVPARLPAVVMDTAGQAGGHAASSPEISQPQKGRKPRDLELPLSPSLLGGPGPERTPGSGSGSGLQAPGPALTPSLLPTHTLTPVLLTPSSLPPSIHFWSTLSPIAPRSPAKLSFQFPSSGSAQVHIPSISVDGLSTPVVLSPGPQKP
The gist of the method: (§1)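 Beads coated with glutathione captured GST-fused human transcription factors that had been expressed in yeast, and the factors were then given DNA barcodes and pooled with a tag-only sample. The pools were incubated with 200 nmole of a random double-stranded 16-mer DNA library in Tris/NaCl/DTT/glycerol buffer for 30 min at room temperature, washed, crosslinked with 0.1% formaldehyde and proximity-ligated with BsaI/T4 ligase at 37 °C for 1 h. PCR amplification and Illumina NextSeq500 sequencing came last. Binding signal is each hexamer's read frequency for a factor divided by its frequency for the tag-only sample.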

The next assay deals with T2, GABPA (Homo sapiens, UniProt Q06546 1-454).
T2 sequence: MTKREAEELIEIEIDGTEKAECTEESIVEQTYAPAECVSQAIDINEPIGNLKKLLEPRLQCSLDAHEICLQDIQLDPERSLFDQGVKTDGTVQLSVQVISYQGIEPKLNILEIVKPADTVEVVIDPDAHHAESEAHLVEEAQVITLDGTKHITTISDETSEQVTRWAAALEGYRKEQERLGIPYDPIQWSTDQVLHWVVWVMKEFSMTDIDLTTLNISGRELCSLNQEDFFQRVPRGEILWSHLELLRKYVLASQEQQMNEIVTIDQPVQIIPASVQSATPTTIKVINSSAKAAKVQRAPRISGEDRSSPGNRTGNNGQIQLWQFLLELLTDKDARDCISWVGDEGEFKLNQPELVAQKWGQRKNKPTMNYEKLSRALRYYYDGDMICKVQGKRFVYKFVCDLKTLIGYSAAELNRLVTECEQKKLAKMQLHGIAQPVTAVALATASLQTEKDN
The gist of the method:
as §1

In the next assay the target is T3, ERG (Homo sapiens, UniProt P11308 1-479).
T3 sequence: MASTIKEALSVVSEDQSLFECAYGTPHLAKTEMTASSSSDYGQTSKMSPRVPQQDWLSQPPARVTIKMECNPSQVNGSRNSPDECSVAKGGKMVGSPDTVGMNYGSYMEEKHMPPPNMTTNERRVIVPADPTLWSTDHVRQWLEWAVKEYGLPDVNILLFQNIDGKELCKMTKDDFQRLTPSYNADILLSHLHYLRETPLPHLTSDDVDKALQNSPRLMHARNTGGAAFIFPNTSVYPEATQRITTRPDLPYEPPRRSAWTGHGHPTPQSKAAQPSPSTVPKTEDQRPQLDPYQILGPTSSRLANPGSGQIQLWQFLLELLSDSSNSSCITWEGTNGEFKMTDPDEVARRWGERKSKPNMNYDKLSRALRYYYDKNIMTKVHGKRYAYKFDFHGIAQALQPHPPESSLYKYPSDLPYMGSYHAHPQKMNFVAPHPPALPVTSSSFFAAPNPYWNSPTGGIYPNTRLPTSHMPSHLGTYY
Put shortly: as §1

The target in a further assay is ELF1 (Homo sapiens, UniProt P32519 1-619). Put shortly: as §1
The target in a further assay is T4, EHF (Homo sapiens, UniProt Q9NZC4 1-300).
T4 sequence: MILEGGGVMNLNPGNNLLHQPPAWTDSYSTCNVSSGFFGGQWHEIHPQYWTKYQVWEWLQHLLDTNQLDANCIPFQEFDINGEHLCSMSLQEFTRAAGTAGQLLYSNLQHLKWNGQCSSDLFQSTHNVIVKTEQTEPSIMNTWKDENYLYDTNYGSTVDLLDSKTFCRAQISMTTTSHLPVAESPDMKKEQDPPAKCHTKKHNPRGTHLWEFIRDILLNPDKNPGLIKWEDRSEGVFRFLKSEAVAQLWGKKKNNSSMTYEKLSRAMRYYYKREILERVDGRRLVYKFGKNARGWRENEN
Put shortly:
as §1

In a further assay the target is SPI1 (Homo sapiens, UniProt P17947 1-270). The gist of the method: as §1
The next assay addresses SPIB (Homo sapiens, UniProt Q01892 1-262). The gist of the method: as §1
A further assay addresses T5, FEV (Homo sapiens, UniProt Q99581 1-238).
T5 sequence: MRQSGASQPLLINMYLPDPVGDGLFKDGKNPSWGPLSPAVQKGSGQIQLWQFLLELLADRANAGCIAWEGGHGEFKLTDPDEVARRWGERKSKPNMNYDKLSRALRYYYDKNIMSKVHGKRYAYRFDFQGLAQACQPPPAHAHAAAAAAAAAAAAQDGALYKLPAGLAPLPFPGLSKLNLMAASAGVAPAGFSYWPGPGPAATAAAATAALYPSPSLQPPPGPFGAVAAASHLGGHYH
The gist of the method:
as §1

For a further assay, the target named is ETV5 (Homo sapiens, UniProt P41161 1-510). Put shortly: as §1
The next assay deals with ELF4 (Homo sapiens, UniProt Q99607 1-663). The gist of the method: as §1
Another assay deals with T6, ELK4 (Homo sapiens, UniProt P28324-2 1-405).
T6 sequence: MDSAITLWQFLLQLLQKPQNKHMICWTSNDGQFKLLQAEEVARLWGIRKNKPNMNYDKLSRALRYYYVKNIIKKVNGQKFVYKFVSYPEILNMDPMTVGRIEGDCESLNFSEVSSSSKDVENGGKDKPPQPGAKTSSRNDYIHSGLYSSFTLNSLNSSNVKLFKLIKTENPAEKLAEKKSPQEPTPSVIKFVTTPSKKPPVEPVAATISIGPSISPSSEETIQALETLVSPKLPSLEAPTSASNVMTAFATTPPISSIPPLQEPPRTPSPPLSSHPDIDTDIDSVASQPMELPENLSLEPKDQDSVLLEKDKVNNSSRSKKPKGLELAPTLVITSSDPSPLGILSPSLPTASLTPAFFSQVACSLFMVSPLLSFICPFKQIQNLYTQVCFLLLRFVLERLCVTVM
Put shortly:
as §1

The next assay deals with T7, ETV2 (Homo sapiens, UniProt O00321 1-342).
T7 sequence: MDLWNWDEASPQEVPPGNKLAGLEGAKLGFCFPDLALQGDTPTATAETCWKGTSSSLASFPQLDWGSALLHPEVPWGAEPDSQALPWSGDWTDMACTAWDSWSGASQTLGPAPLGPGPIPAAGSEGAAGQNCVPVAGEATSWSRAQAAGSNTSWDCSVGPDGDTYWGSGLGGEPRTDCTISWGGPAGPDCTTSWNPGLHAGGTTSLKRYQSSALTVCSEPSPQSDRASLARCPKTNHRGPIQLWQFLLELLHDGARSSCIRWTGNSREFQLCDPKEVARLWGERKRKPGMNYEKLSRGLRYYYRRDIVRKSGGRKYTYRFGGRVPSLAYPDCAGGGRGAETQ
The gist of the method: as §1

The target in a further assay is ETV1 (Homo sapiens, UniProt P50549 1-477). Put shortly: as §1
Another assay addresses T8, ERF (Homo sapiens, UniProt P50548 1-548).
T8 sequence: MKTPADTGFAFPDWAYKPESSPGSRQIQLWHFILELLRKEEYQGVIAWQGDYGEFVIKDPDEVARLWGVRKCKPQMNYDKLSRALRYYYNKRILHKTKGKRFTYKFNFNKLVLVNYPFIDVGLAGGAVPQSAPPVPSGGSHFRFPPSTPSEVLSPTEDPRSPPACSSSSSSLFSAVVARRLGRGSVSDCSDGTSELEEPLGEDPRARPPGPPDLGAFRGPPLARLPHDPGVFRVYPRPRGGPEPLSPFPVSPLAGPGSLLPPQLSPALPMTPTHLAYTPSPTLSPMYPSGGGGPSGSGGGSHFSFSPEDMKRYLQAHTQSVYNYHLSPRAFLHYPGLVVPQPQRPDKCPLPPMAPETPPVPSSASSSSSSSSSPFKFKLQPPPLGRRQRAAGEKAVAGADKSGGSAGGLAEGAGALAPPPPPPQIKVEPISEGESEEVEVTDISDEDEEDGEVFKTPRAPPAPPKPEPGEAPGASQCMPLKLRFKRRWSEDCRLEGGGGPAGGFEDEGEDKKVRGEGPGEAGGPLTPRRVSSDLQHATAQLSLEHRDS
Put shortly:
as §1

A further assay concerns the target T9, ETV3L (Homo sapiens, UniProt Q6ZN32 1-361).
T9 sequence: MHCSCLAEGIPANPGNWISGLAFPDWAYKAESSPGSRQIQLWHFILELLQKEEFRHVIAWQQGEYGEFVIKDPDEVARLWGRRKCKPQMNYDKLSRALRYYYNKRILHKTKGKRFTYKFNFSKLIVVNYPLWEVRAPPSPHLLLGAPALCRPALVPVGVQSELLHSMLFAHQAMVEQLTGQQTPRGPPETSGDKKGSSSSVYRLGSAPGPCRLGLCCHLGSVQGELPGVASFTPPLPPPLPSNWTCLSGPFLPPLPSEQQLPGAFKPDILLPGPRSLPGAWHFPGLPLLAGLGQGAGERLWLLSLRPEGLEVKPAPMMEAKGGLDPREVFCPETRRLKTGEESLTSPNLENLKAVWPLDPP
The gist of the method: as §1

A further assay deals with T10, ETS2 (Homo sapiens, UniProt P15036 1-469).
T10 sequence: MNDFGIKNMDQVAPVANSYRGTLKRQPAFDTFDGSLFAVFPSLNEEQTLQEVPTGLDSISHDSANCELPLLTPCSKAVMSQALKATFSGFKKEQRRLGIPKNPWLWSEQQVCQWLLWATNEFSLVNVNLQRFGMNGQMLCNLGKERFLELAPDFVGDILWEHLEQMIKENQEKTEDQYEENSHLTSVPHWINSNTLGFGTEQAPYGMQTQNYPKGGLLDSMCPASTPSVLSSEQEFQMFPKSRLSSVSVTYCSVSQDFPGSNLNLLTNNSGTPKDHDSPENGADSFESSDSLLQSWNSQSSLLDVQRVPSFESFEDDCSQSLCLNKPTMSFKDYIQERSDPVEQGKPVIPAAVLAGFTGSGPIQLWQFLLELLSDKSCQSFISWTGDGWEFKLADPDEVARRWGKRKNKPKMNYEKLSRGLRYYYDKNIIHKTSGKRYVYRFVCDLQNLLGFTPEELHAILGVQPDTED
Put shortly: as §1

In another assay the target is T11, SPDEF (Homo sapiens, UniProt O95238 1-335).
T11 sequence: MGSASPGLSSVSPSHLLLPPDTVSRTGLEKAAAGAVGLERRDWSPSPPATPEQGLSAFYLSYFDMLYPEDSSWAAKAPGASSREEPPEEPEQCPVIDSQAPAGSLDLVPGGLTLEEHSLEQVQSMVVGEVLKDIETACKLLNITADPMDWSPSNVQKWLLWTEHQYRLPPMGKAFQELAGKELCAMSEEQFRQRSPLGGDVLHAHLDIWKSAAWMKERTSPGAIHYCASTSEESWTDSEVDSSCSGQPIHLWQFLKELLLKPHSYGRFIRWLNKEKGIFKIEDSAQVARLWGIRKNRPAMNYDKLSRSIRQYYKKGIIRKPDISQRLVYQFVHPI
Put shortly: as §1

Another assay concerns the target T12, ETV3 (Homo sapiens, UniProt P41162-2 1-143).
T12 sequence: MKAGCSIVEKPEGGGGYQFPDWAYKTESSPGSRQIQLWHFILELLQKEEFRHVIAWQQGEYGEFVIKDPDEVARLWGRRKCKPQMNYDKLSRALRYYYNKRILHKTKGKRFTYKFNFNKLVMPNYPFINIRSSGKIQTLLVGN
The gist of the method:
as §1

The target in the next assay is ETV6 (Homo sapiens, UniProt P41212 1-452). Put shortly: as §1
Sequence of ETV6 (P41212 whole entry): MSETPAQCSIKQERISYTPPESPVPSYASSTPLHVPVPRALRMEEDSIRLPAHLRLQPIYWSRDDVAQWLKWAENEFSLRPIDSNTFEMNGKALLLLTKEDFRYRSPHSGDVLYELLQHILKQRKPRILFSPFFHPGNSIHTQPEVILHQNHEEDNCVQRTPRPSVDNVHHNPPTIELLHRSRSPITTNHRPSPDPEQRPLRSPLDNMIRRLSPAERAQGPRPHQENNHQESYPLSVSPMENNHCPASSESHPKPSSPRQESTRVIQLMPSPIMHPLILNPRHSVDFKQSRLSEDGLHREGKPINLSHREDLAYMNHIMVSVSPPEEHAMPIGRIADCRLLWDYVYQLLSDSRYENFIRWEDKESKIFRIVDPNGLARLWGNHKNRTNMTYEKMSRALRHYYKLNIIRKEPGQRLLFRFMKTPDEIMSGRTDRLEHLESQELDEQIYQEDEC

Sequence of ELF4 (Q99607 whole entry): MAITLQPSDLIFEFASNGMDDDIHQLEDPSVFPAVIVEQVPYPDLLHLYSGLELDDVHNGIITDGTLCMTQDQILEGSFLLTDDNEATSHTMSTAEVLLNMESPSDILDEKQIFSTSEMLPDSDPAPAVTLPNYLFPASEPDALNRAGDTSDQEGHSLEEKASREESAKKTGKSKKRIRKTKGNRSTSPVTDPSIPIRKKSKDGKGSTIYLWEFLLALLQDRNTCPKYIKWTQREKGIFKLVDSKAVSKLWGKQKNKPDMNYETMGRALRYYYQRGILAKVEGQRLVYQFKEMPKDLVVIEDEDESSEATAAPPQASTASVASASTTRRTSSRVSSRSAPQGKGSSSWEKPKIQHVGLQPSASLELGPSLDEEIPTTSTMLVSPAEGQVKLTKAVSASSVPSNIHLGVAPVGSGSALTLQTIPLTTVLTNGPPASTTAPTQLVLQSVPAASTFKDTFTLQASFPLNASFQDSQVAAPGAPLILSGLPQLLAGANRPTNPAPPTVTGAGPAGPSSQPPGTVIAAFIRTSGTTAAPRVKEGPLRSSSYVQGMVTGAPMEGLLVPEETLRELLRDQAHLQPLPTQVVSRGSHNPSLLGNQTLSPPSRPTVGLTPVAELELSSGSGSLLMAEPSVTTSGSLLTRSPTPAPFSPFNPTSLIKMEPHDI
Sequence of ETV1 (P50549 whole entry): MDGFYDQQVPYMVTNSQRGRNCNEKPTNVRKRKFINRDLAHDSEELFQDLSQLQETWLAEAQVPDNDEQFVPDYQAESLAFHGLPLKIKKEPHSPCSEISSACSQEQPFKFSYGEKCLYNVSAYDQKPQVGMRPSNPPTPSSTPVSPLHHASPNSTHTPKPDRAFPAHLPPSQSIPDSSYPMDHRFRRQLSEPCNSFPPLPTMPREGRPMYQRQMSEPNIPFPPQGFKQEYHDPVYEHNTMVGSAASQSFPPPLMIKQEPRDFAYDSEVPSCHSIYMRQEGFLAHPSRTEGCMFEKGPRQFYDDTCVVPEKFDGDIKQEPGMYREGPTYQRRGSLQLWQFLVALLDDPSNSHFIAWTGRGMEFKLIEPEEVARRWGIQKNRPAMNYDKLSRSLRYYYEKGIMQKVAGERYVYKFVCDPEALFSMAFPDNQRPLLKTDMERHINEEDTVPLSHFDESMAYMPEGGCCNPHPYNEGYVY
Sequence of ELF1 (P32519 whole entry): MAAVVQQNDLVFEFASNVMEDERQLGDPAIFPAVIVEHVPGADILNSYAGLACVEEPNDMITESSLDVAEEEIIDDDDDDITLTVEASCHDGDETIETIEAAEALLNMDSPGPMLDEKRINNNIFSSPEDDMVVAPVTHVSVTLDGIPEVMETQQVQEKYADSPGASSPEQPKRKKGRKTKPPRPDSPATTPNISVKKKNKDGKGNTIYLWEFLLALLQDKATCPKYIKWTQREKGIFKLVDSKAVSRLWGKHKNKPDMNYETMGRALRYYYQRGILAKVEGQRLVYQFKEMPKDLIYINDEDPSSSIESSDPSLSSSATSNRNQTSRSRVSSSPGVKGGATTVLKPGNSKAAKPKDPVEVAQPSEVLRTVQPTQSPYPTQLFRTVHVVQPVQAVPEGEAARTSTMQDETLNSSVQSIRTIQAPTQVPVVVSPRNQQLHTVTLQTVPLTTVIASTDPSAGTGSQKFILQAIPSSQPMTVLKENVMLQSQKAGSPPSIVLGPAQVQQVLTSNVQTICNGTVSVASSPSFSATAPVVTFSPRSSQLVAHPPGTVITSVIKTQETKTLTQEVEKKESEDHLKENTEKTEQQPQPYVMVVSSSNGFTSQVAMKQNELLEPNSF
Sequence of ETV5 (P41161 whole entry): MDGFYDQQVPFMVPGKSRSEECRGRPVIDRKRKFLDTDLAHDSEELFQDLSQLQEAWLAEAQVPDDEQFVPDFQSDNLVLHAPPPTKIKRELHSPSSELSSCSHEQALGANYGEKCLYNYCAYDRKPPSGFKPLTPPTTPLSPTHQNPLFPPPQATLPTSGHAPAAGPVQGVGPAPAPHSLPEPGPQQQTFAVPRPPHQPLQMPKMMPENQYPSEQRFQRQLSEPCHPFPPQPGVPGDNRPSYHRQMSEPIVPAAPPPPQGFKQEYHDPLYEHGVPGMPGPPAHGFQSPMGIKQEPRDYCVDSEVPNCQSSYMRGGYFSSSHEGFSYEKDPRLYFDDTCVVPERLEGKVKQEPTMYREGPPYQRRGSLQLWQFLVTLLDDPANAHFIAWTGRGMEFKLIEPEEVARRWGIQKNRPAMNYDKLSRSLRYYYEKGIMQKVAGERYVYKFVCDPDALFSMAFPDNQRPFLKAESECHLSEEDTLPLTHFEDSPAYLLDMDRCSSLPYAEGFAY
Sequence of SPIB (Q01892 whole entry): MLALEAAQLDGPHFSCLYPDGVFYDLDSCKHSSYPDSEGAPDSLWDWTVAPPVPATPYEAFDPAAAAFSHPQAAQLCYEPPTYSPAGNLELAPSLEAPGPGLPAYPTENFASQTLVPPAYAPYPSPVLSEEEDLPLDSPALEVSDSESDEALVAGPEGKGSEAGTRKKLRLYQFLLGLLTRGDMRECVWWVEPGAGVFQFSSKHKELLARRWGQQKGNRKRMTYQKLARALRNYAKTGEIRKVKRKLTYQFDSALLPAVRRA

As to CTAGCG, the binding signal with ELK1 is 1.12 fold enrichment (6-mer frequency, TF over GST control); with GABPA, 1.32 fold enrichment (6-mer frequency, TF over GST control); with ERG it was 1.19 fold enrichment (6-mer frequency, TF over GST control); with ELF1, 1.11 fold enrichment (6-mer frequency, TF over GST control); with EHF it was 1.18 fold enrichment (6-mer frequency, TF over GST control); in the assay with SPI1 it was 1.15 fold enrichment (6-mer frequency, TF over GST control). For the same sequence, the binding signal with SPIB is 1.17 fold enrichment (6-mer frequency, TF over GST control); with FEV it was 1.15 fold enrichment (6-mer frequency, TF over GST control); with ETV5, 1.22 fold enrichment (6-mer frequency, TF over GST control); in the assay with ELF4 it was 1.1 fold enrichment (6-mer frequency, TF over GST control); with ELK4, 1.16 fold enrichment (6-mer frequency, TF over GST control); with ETV2, 1.09 fold enrichment (6-mer frequency, TF over GST control). Further, the binding signal is 1.17 fold enrichment (6-mer frequency, TF over GST control) in the assay with ETV1; 1.31 fold enrichment (6-mer frequency, TF over GST control) with ERF; 1.07 fold enrichment (6-mer frequency, TF over GST control) with ETV3L; 1.18 fold enrichment (6-mer frequency, TF over GST control) with ETS2; 1.1 fold enrichment (6-mer frequency, TF over GST control) with SPDEF; 1.15 fold enrichment (6-mer frequency, TF over GST control) with ETV3. In the assay with ETV6, the binding signal is 1.08 fold enrichment (6-mer frequency, TF over GST control).
